Assay results: PubChem BioAssay (NCATS)
“And” between values parts separate entries of the source, which are not always exact repeats. Equal values may be shown once. Results filed as inconclusive are left out. The source made the active and inactive calls. Unless noted, calls follow the shape of the dose curve; as a rule, active = well fitted curve in the direction sought with a large enough effect; inconclusive = small, poorly fitted or top-dose-only effect, or another doubt; inactive = no such curve, though single readings can be large; an effect the other way counts as inactive or inconclusive.

Experiments:
[1] = molecular target: Cellular tumor antigen p53 (Homo sapiens) (UniProt P04637); test: Primary qHTS for small molecule compounds that upregulate eGFP-tagged delta133p53alpha (in N-terminal) cells. (AID 2060322); conditions: NCI-H358 eGFP-delta133p53alpha fluorescence, 24 h; activation: stronger effect = higher value; also: nearly all actives have a fitted effect of over 75% in size; also: potency is read from the fitted curve at half-maximal effect;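 as to activation: cells pre-induced with doxycycline then dosed without doxycycline; 0% = DMSO vehicle and 100% = reference activator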
Outline: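 NCI-H358 cells pre-induced 24 h with 10 ng/ml doxycycline for eGFP-delta133p53alpha, plated dox-free and exposed 24 h at 37C to titrated compounds. Fixed, Hoechst-stained; gated GFP peak intensity by laser scanning cytometry, normalized to DMSO (0%) and 57.5 uM 5-azacytidine (100%).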

[2] = molecular target: Aldehyde dehydrogenase, mitochondrial (Homo sapiens) (UniProt P05091); test: qHTS for Inhibitors of the Aldehyde Dehydrogenase Family (ALDH2) Confirmatory screens (AID 2061303; active = well fitted inhibition curve with a large enough effect; title and protocol of this record describe different tests; also: % is scaled to controls: 0 for no effect and ±100 for the full control effect; nearly all actives have a fitted effect of over 45% in size); conditions: ALDH inhibition qHTS; series mostly up to 45.4 µM
[3] = qHTS for Inhibitors of the Aldehyde Dehydrogenase Family (ALDH1A2, ALDH1A3, ALDH2, ALDH3A1) (AID 2061307); conditions: ALDH inhibition qHTS; series mostly up to 50.3 µM; also: nearly all actives have a fitted effect of over 50% in size
[4] = molecular target: Aldehyde dehydrogenase, mitochondrial (Homo sapiens) (UniProt P05091); test: qHTS for Inhibitors of the Aldehyde Dehydrogenase Family (ALDH2) Primary screen (AID 2061308); conditions: ALDH2 enzyme inhibition qHTS, 1536-well; series mostly up to 56 µM;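 also: plate controls were vehicle for no effect and reference inhibitor for full effect; nearly all actives have a fitted effect of over 55% in size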
[5] = molecular target: Retinaldehyde dehydrogenase 3 (Homo sapiens) (UniProt P47895); test: qHTS for Inhibitors of the Aldehyde Dehydrogenase Family (ALDH1A3) Confirmatory screens (AID 2061311); conditions: ALDH inhibition qHTS; series mostly up to 46 µM; also: % is scaled to controls: 0 for no effect and ±100 for the full control effect; nearly all actives have a fitted effect of over 60% in size
[6] = molecular target: Retinal dehydrogenase 2 (Homo sapiens) (UniProt O94788); test: qHTS for Inhibitors of the Aldehyde Dehydrogenase Family (ALDH1A2) Confirmation screens (AID 2061314); conditions: ALDH1A2 enzyme inhibition qHTS confirmation; series mostly up to 45.9 µM; also: nearly all actives have a fitted effect of over 65% in size; also: potency is read from the fitted curve at half-maximal effect
[7] = molecular target: Retinaldehyde dehydrogenase 3 (Homo sapiens) (UniProt P47895); test: qHTS for Inhibitors of the Aldehyde Dehydrogenase Family (ALDH1A3) Primary screen (AID 2061315); conditions: ALDH inhibition qHTS; series mostly up to 56 µM; also: potency is read from the fitted curve at half-maximal effect
[8] = molecular target: Aldehyde dehydrogenase 1A1 (Homo sapiens) (UniProt P00352); test: qHTS for Inhibitors of the Aldehyde Dehydrogenase Family (ALDH1A1) Confirmatory screens (AID 2061316); conditions: ALDH inhibition qHTS; series mostly up to 47.3 µM; also: nearly all actives have a fitted effect of over 65% in size
[9] = BET inhibitor-based combinations targeting novel dependencies in MECOM-rearranged (r) AML: SET-2 cell line (AID 2202231); conditions: SET-2 AML cells viability, CellTiter-Glo luminescence, 48 h; viability: stronger effect = lower value, concentration not given here; also: nearly all actives have a fitted effect of over 35% in size; also: potency is read from the fitted curve at half-maximal effect;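 as to viability: plate controls were DMSO treated cells for no effect and wells without cells for full effect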
Outline: (§1)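 AML cell lines seeded at 500 cells/well, treated with 11-point dose curves for 48 h. Viability by CellTiter-Glo luminescence, normalised to DMSO and empty wells; activity expressed as AUC and per-cell-line Z-transformed AUC.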

[10] = BET inhibitor-based combinations targeting novel dependencies in MECOM-rearranged (r) AML: OCI-AML3 cell line (AID 2202232); conditions: CellTiter-Glo luminescence, 48 h; Potency: OCI-AML3 viability; series mostly up to 46 µM; also: nearly all actives have a fitted effect of over 35% in size; also: potency is read from the fitted curve at half-maximal effect
Outline: as §1

[11] = BET inhibitor-based combinations targeting novel dependencies in MECOM-rearranged (r) AML: MV-4-11 cell line (AID 2202233); conditions: MV-4-11 AML viability, CellTiter-Glo luminescence, 48 h; series mostly up to 46 µM; also: potency is read from the fitted curve at half-maximal effect; nearly all actives have a fitted effect of over 45% in size
Outline: (§2)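 Cells at 500/well were exposed for 48 hr to MIPE v5.0 drugs as 11-point dose curves. Viability was read by CellTiter-Glo luminescence and normalized to DMSO and empty-well controls. Activity was expressed as AUC and per-cell-line Z-AUC.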

[12] = BET inhibitor-based combinations targeting novel dependencies in MECOM-rearranged (r) AML: HNT-34 cell line (AID 2202234); conditions: HNT-34 AML viability, CellTiter-Glo luminescence, 48 h; series mostly up to 46 µM; also: nearly all actives have a fitted effect of over 35% in size; also: potency is read from the fitted curve at half-maximal effect
Outline: as §2

[13] = BET inhibitor-based combinations targeting novel dependencies in MECOM-rearranged (r) AML: UCSD-AML1 cell line (AID 2202235); conditions: UCSD-AML1 AML cells viability, CellTiter-Glo, 48 h; series mostly up to 46 µM; also: nearly all actives have a fitted effect of over 40% in size; also: potency is read from the fitted curve at half-maximal effect
Outline: as §2

[14] = molecular target: Retinaldehyde dehydrogenase 3 (Homo sapiens) (UniProt P47895); test: qHTS for Inhibitors of the Aldehyde Dehydrogenase Family (ALDH1A3) Validation screen (AID 2061312); conditions: ALDH1A3 enzyme inhibition qHTS validation, fluorescence; series mostly up to 84.7 µM; also: % is scaled to controls: 0 for no effect and ±100 for the full control effect; nearly all actives have a fitted effect of over 45% in size
[15] = BET inhibitor-based combinations targeting novel dependencies in MECOM-rearranged (r) AML: AML-191 cell line (AID 2202236; also: potency is read from the fitted curve at half-maximal effect; nearly all actives have a fitted effect of over 35% in size); conditions: AML-191 viability, CellTiter-Glo luminescence, 48 h; series mostly up to 46 µM
Outline: as §1

[16] = BET inhibitor-based combinations targeting novel dependencies in MECOM-rearranged (r) AML: AML-194 cell line (AID 2202237; also: potency is read from the fitted curve at half-maximal effect; nearly all actives have a fitted effect of over 40% in size); conditions: AML-194 (MECOM-r AML) viability, CellTiter-Glo, 48 h; series mostly up to 46 µM
Outline: as §1

Cellular tumor antigen p53 (Homo sapiens), sequence (P04637 whole entry, looked up): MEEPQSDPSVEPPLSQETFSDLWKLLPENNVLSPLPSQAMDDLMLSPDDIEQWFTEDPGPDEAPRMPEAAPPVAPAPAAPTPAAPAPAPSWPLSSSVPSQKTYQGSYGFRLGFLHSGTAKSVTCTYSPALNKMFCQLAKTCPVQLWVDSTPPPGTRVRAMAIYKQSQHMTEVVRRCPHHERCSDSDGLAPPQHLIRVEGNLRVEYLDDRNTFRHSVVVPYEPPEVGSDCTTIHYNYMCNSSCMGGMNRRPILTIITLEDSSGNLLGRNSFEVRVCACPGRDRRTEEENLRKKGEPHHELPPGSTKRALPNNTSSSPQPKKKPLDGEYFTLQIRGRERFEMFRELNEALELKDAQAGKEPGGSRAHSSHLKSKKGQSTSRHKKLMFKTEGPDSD

Fc1ccc(-c2nc(C3CCNCC3)sc2-c2ccnc(NC3CC3)n2)cc1
active: Potency [1] 26900 nM
inactive: Potency [2] | Potency [3] | Potency [4] | Potency [5] | Potency [6] | Potency [7] | Potency [8]

C=C1CC[C@H]2[C@@](C)(CCC(OC3OC(CO)C(O)C(O)C3O)[C@@]2(C)CO)C1C(=O)CC1=CCOC1=O (some centres not stated)
inactive: activation [1] -1.53% | Potency [2] | Potency [3] | Potency [4] | Potency [6]

CC1(C)CC(=O)c2c(C(F)(F)F)nn(-c3ccc(C(N)=O)c(NC4CCC(OC(=O)CN)CC4)c3)c2C1 (configuration not stated)
active: Potency [9] 263 nM | Potency [10] 209 nM | Potency [11] 59 nM | Potency [12] 209 nM | Potency [13] 186 nM
inactive: activation [1] 38.8% and -1.67% | Potency [2] | Potency [3] | Potency [4] | Potency [7] | Potency [8]

CC(=O)OCC(=O)[C@@]1(O)[C@H](C)C[C@H]2[C@@H]3C=C(C)C4=Cc5c(cnn5-c5ccccc5)C[C@]4(C)[C@@H]3[C@@H](O)C[C@@]21C
inactive: activation [1] 2.08% | Potency [2] | Potency [3] | Potency [4] | Potency [6] | Potency [7] | Potency [8] | viability [9] 96.5% | Potency [10] | Potency [12] | Potency [13]

COc1cc(/C=C/c2cc(O)cc(O[C@@H]3O[C@H](CO)[C@@H](O)[C@H](O)[C@H]3O)c2)ccc1O
active: Potency [7] 6310 nM
inactive: activation [1] 7.63% | Potency [2] | Potency [3] | Potency [4] | Potency [6] | Potency [8]

CC1(C)[C@H](C(=O)O)N2C(=O)C[C@H]2S1(=O)=O
inactive: activation [1] -10% and -6.44% and -12.3% | Potency [2] | Potency [3] | Potency [4] | Potency [6] | Potency [7] | Potency [8]

C=C1CC23CC1CCC2C12OC(=O)C(C)(CCC1O)C2C3C(=O)O (configuration not stated)
inactive: activation [1] 21.4% | Potency [2] | Potency [3] | Potency [4] | Potency [6]

COc1ccnc(CCc2nc3ncccc3[nH]2)c1
inactive: activation [1] -5.73% | Potency [2] | Potency [3] | Potency [5] | Potency [6] | Potency [7] | Potency [8]

CCOc1ccc2ccccc2c1C(=O)N[C@@H]1C(=O)N2[C@@H]1SC(C)(C)[C@@H]2C(=O)O
inactive: activation [1] 5.08% and -4.77% | Potency [2] | Potency [3] | Potency [4] | Potency [14] | Potency [6] | Potency [8]

COc1cc(C(O)C2COC(c3ccc(OC4OC(CO)C(O)C(O)C4O)c(OC)c3)C2CO)ccc1O (configuration not stated)
inactive: activation [1] -10.7% | Potency [2] | Potency [3] | Potency [4] | Potency [8]

C[C@@H]1CN(Cc2ncccn2)C[C@H]1c1nc2c(cnn2C2CCOCC2)c(=O)[nH]1
inactive: activation [1] 0.955% | Potency [2] | Potency [3] | Potency [5] | Potency [14] | Potency [6] | Potency [7]

C/C=C1\[C@H](O[C@@H]2O[C@H](CO)[C@@H](O)[C@H](O)[C@H]2O)OC=C(C(=O)OC)[C@H]1CC(=O)OC[C@H]1O[C@@H](OCCc2ccc(O)cc2)[C@H](O)[C@@H](O)[C@@H]1O
inactive: activation [1] -1.53% | Potency [2] | Potency [3] | Potency [4] | Potency [6]

COc1cccc2cc(-c3nc(C4CCC(C(=O)O)CC4)n4ncnc(N)c34)[nH]c12 (configuration not stated)
active: Potency [3] 3570 nM | Potency [9] 2950 nM | Potency [10] 1660 nM | Potency [11] 833 nM | Potency [12] 833 nM
inactive: activation [1] 12.5% and 16.7% | Potency [2] | Potency [4] | Potency [7]

CC(C)(Cc1ccccc1)NCC(O)c1ccc(O)c(NS(C)(=O)=O)c1 (configuration not stated)
inactive: activation [1] -0.955% | Potency [2] | Potency [3] | Potency [4] | Potency [14] | Potency [6] | Potency [8]

CN(C)C(=O)Nc1cccc(-c2ccc(N(C)C)cc2)c1
inactive: activation [1] -14.8% | Potency [2] | Potency [3] | Potency [4] | Potency [8]

COc1cc(Nc2ncc(F)c(Nc3ccc4c(n3)NC(=O)C(C)(C)O4)n2)cc(OC)c1OC
inactive: activation [1] 7.29% | Potency [2] | Potency [3] | Potency [4]
active: Potency [10] 9340 nM | Potency [11] 148 nM | Potency [12] 1180 nM | Potency [13] 1480 nM | Potency [15] 5900 nM | Potency [16] 7420 nM

CNC(=O)c1cc(Oc2ccc(NC(=O)c3cccc(C(F)(F)F)c3)cc2)ccn1
active: Potency [3] 6340 nM
inactive: activation [1] 8.04% | Potency [2] | Potency [4] | Potency [6] | Potency [7] | Potency [8]

CC1(COc2ccc3c(c2)ncn3-c2ccc3cccc(N4CCC(N)CC4)c3n2)COC1
inactive: Potency [2] | Potency [3] | Potency [4] | Potency [7] | Potency [8]
active: Potency [1] 21300 nM | Potency [6] 14200 nM | Potency [9] 13200 nM | Potency [10] 7420 nM | Potency [11] 33.2 nM | Potency [12] 5900 nM | Potency [13] 4170 nM | Potency [15] 2090 nM | Potency [16] 2350 nM
